This note sets out measurements from PubChem BioAssay (Tox21).

Unmarked numbers belong to inactive results. Records with an inconclusive call do not appear. Calls of active or inactive are those of the source. Unless noted, calls come from the whole dose curve; as a rule, active = well fitted curve in the direction sought with a large enough effect in the repeat runs; inconclusive = weak or mixed curves; inactive = no such curve, though single readings can be large; an effect the other way counts as inactive or inconclusive.

Experiment [1] addresses Luciferin 4-monooxygenase (Photinus pyralis) (UniProt P08659). The experiment is described as follows: qHTS assay to identify small molecule inhibitors of firefly luciferase (AID 1224835). Note: nearly all actives have a fitted effect of over 25% in size. Note: potency is the fitted concentration of half-maximal effect. The essentials: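 Biochemical qHTS: compounds run as interplate titrations against purified firefly enzyme, with D-luciferin and ATP each at its KM concentration. Light output recorded by CCD imaging.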
A general note: Quantitative high-throughput screening tests each substance at several concentrations.

Experiment [2] can be described thus: qHTS assay to identify small molecule agonists of the constitutive androstane receptor (CAR) signaling pathway - cell viability counter screen (AID 1224836). Note: nearly all actives have a fitted effect of over 45% in size. Note: potency is the fitted concentration of half-maximal effect. The essentials:
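23 h treatment, 37 C, 5% CO2. Cell line: HepG2 stably expressing hCAR with a CYP2B6-2.2kb construct. Co-treatment: PK11195, 0.75 uM final. Read-out: CellTiter-Fluor fluorescence intensity.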

The nature of experiment [3]: qHTS assay to identify small molecule antagonists of the constitutive androstane receptor (CAR) signaling pathway - cell viability counter screen (AID 1224837). Note: nearly all actives have a fitted effect of over 45% in size. Note: potency is the fitted concentration of half-maximal effect. The essentials: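 Counter screen run in HepG2-CYP2B6-hCAR cells: 4 hr settle, compound titration (15 concentrations) with 50 nM CITCO, 23 hr at 37 C/5% CO2, CellTiter-Fluor fluorescence.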
The target in experiment [4] is Nuclear receptor subfamily 1 group I member 3 (Homo sapiens) (UniProt Q14994). Put plainly: qHTS assay to identify small molecule agonists of the constitutive androstane receptor (CAR) signaling pathway (AID 1224839).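 Note: HepG2 cells stably carrying human CAR and a CYP2B6 luciferase reporter; nearly all actives have a fitted effect of over 15% in size.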 The method, boiled down:
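Compounds tested at 15 concentrations on HepG2 cells stably harbouring hCAR and CYP2B6-2.2kb reporter constructs, co-treated with PK11195 (0.75 uM final), 24 h at 37 C; luminescent reporter signal quantified.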

Experiment [5] in a line: qHTS assay to identify small molecule antagonists of the estrogen related receptor signaling pathway with the pleiotropic PPARgamma coactivator (PGC) from Tox21 10K library - cell viability counter screen (AID 1224840; active = well fitted cell-killing curve with a large enough effect in the repeat runs, not every such curve was filed as active; note: nearly all actives have a fitted effect of over 40% in size; note: potency is the fitted concentration of half-maximal effect). The essentials:
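Following seeding of 2,000 PGC/ERR cells/well and 6 hours' incubation, test compounds were delivered in DMSO. The plates then sat 17.5 hours at 37 C before a fluorogenic live-cell protease reagent (CellTiter-Fluor) was read after 30 min.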

For experiment [6], the target named is Thyrotropin receptor (Homo sapiens) (UniProt P16473). Put plainly: qHTS assay to identify small molecule agonists of the thyroid stimulating hormone receptor (TSHR) signaling pathway (AID 1224843; calls by dose curve; note: nearly all actives have a fitted effect of over 45% in size). The method, boiled down:
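Steps: seed 800 TSHR-HEK293 cells per well; add test compound and hold 30 min at ambient temperature; dispense cAMP-d2 then anti-cAMP cryptate; incubate 1 h at ambient; measure fluorescence intensity.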

A short description of experiment [7]: qHTS assay to identify small molecule agonists of the hypoxia (HIF-1) signaling pathway - cell viability counter screen (AID 1224844; calls by dose curve; note: nearly all actives have a fitted effect of over 50% in size). The essentials: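 Cells (HRE-bla ME-180, 2,000 per well) sat 5 hrs at 37C, got compound for 17 hrs, were read for CCF4-AM FRET, and were finally lysed with CellTiter-Glo for a 30 min room-temperature luminescence read.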
Experiment [8] can be described thus: qHTS assay to identify small molecule agonists of H2AX (AID 1224845; active = well fitted activation curve with a large enough effect in the signal ratio in the repeat runs, not every such curve was filed as active; the % refers to the signal ratio). The method, boiled down: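 Wild-type CHO-K1 cells, plated overnight, exposed 3hr at 37C to 15 concentrations (0.76% DMSO final). Lysed, then HTRF anti-pH2AX (S139) cryptate and anti-H2AX-d2 antibodies, 24 hr room temperature; 665/620 nm emission read.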
The nature of experiment [9]: qHTS assay to identify small molecule agonists of H2AX - cell viability counter screen (AID 1224847; calls by dose curve; note: top concentration of the series differs between compounds; nearly all actives have a fitted effect of over 30% in size). The essentials:
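Compounds tested at 15 concentrations were incubated 3 hr at 37C with wild-type CHO-K1 cells; cellular ATP-based luminescence (CellTiter-Glo) indicated viability.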

The nature of experiment [10]: qHTS RealTime-Glo MT Cell Viability Assay in HepG2 cells - 24 hour (AID 1224867). Note: nearly all actives have a fitted effect of over 50% in size. The method, boiled down:
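Cell number in HepG2 cultures estimated from NanoLuc luminescence generated by metabolic reduction of a prosubstrate by living cells. The homogeneous, nonlytic format allowed repeated reads at 0, 8, 16, 24, 32 and 40 h of compound exposure.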

Experiment [11] in a line: qHTS RealTime-Glo MT Cell Viability Assay in HEK293 cells - 32 hour (AID 1224868). Note: top concentration of the series differs between compounds; nearly all actives have a fitted effect of over 50% in size. The method, boiled down:
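Homogeneous bioluminescent viability format in HEK293 cells (600 cells/well). Following 5 h at 37 C/5% CO2, 23 nL compound was pintooled; the signal was measured repeatedly during 40 h incubation.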

The nature of experiment [12]: A CellTox Green Cytotoxicity Assay to monitor cytotoxicity in HEK293 cells - 0 hour (AID 1224869). Note: nearly all actives have a fitted effect of over 50% in size. The method, boiled down: (§1)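 Fluorescence intensity, read at 0, 8, 16, 24, 32 and 40 h of compound treatment, reflected dye binding to DNA of dead HEK293 cells; compounds (23 nL, DMSO) were added 5 h after plating cells with reagent.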
Experiment [13] in a line: qHTS RealTime-Glo MT Cell Viability Assay in HepG2 cells - 40 hour (AID 1224870). Note: nearly all actives have a fitted effect of over 50% in size. Note: potency is the fitted concentration of half-maximal effect. The method, boiled down:
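HepG2 cells (600/well) mixed with RealTime-Glo MT reagent, settled 5 h at 37 C/5% CO2 before compound addition. Nonlytic NanoLuc luminescence from viable-cell prosubstrate reduction read repeatedly during 40 h treatment at 37 C.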

The nature of experiment [14]: A CellTox Green Cytotoxicity Assay to monitor cytotoxicity in HEK293 cells - 40 hour (AID 1224871). Note: nearly all actives have a fitted effect of over 45% in size. The essentials:
as §1

A short description of experiment [15]: qHTS assay to identify small molecule agonists of the estrogen related receptor signaling pathway with the pleiotropic PPARgamma coactivator (PGC) from Tox21 10K library (AID 1224842). Note: nearly all actives have a fitted effect of over 15% in size. The essentials: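 PGC/ERR reporter cell line, 2,000 cells per well, incubated 6 h at 37 C before 23 nL compound in DMSO was added. After 18 h at 37 C, One-Glo luminescence read following 30 min at room temperature.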

A short description of experiment [16]: qHTS assay to identify small molecule agonists of the hypoxia (HIF-1) signaling pathway (AID 1224846; active = well fitted activation curve with a large enough effect in the signal ratio in the repeat runs, not every such curve was filed as active; the % refers to the signal ratio). The method, boiled down: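 A low-serum medium (0.5% dialyzed FBS) holding 2,000 HRE-bla ME-180 cells per well is preincubated for 5 hrs, dosed with compounds by pintool, and kept a further 17 hrs at 37C, 5% CO2 before CCF4-AM FRET detection of beta-lactamase.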

The nature of experiment [17]: qHTS assay to identify small molecule agonists of the estrogen related receptor (ERR) signaling pathway from Tox21 library (AID 1224849; calls by dose curve; note: nearly all actives have a fitted effect of over 15% in size). Particulars: ERR reporter cell line, ONE-Glo luciferase, 18 h. The essentials:
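Screening used an NTP-provided ERR luciferase cell line. Compounds in DMSO were added 6 h after seeding and left 18 h at 37 C before a 30 min ONE-Glo step and luminescence reading.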

Experiment [18] is described as follows: qHTS assay to identify small molecule antagonists of the estrogen related receptor signaling pathway with the pleiotropic PPARgamma coactivator (PGC) from Tox21 10K library (AID 1224841; call rule not given here). The method, boiled down:
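qHTS antagonist format: PGC/ERR cells, 2k/well, compound in DMSO by pin transfer after 6 h attachment, 18 h treatment at 37 C, One-Glo luminescence read at 30 min.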

Experiment [19] is described as follows: qHTS assay to identify small molecule antagonists of the estrogen related receptor (ERR) signaling pathway from Tox21 library (AID 1224848). Note: nearly all actives have a fitted effect of over 50% in size. The essentials: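 Luminescent reporter read-out (ONE-Glo) from NTP's ERR cell line after 18 h treatment at 37 C with DMSO-dissolved Tox21 compounds; cells pre-plated 6 h beforehand at 2,000 per well.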
% is set by controls: 0 for no effect and ±100 for the full control effect.

Chain of Nuclear receptor subfamily 1 group I member 3 (Homo sapiens) (Q14994 whole entry, looked up): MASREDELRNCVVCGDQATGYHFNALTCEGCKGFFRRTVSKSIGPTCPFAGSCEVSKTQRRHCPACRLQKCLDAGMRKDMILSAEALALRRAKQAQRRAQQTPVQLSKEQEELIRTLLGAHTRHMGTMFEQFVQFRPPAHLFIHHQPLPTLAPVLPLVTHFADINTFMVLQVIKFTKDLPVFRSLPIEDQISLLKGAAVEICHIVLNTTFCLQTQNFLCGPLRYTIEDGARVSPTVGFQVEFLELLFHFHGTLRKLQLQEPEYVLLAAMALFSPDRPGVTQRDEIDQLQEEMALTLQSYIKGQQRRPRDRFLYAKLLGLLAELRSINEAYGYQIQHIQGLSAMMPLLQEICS
Chain of Thyrotropin receptor (Homo sapiens) (P16473 whole entry, looked up): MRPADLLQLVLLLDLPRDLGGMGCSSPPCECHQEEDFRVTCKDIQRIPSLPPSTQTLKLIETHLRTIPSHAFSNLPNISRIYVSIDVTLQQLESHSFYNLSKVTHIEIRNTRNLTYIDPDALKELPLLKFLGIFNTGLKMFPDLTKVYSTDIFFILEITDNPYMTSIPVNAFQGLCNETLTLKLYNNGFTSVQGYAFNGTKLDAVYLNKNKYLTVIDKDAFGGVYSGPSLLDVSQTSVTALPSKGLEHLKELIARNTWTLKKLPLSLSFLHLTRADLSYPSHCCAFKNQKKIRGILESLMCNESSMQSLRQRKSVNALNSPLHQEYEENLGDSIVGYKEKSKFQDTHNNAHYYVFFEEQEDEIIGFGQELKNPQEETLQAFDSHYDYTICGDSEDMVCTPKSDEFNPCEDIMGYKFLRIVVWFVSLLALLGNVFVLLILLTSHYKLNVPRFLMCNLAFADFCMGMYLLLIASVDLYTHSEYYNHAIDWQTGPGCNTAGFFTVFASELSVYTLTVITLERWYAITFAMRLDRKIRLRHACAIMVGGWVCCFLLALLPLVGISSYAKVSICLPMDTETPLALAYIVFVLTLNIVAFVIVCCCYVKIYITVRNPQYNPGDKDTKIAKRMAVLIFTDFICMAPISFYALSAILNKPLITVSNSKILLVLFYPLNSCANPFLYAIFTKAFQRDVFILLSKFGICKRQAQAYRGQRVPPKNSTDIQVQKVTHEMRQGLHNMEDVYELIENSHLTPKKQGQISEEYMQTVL
Chain of Luciferin 4-monooxygenase (Photinus pyralis) (P08659 whole entry, looked up): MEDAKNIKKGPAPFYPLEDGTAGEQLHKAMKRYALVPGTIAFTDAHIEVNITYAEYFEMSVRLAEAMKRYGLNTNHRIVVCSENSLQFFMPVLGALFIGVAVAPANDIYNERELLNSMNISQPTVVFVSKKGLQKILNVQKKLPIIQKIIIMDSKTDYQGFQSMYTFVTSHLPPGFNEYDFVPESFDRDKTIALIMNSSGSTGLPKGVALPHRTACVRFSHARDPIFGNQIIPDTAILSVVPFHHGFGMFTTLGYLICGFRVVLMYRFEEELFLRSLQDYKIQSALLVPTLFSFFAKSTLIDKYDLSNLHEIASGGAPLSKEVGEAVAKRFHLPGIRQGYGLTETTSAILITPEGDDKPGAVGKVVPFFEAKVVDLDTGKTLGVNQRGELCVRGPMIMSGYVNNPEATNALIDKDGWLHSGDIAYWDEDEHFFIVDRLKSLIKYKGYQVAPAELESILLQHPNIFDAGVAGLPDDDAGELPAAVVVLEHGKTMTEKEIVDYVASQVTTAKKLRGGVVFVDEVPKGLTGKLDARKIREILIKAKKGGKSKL

With `CCO[Si](OCC)(OCC)OCC`, the Potency result in [1], in [2], in [3], in [4], in [5] and in experiment [6] was “inactive” each time. Also, the Potency entry in experiment [7], in experiment [8], in experiment [9], in [10], in experiment [11] and in experiment [12] was “inactive” in each case. The Potency result in experiment [13] and in [14] was “inactive” in each case.

Take `Cc1ccc(N/N=c2\c(=O)cc/c(=N\Nc3ccc(S(=O)(=O)O)cc3)c2=O)c(C)c1`: the Potency in [1] is 28.3 µM (active); in experiment [2] it was 30.6 µM (active); in [3], 48.6 µM (active); in [5] it was 30.6 µM (active). Besides, the Potency result in experiment [4], in experiment [15], in [6], in [7], in [16] and in experiment [10] was “inactive” throughout. Further, the Potency entry in [11], in [12], in [13] and in experiment [14] was “inactive” in each case. Moreover, the activity change, positive = activation in [17] (at 92.4 µM (top of the series)) is -2.81%.

For `Cc1ccc(C)cc1`, the Potency entry in experiment [1], in experiment [2], in experiment [3], in experiment [5], in experiment [18] and in [15] was “inactive” each time. Also, the Potency entry in [7], in [8], in experiment [16], in [9], in experiment [19] and in experiment [10] was “inactive” each time. The Potency entry in experiment [11], in experiment [12], in experiment [13] and in [14] was “inactive” each time. In addition, the activity change, positive = activation in experiment [17] (at 92.4 µM (top of the series)) was 0.373%.

With `O=C(Oc1ccccc1)Oc1ccccc1`, the figures for the Potency in [1] and in experiment [13] were 31.6 µM (active) and 34.5 µM (active), respectively. In addition, the Potency result in [2], in [3], in [5], in experiment [15], in experiment [6] and in [7] was “inactive” each time. Besides, the Potency result in experiment [8], in experiment [9], in experiment [19], in experiment [11] and in experiment [12] was “inactive” in each case. In addition, the activity change, positive = activation in experiment [17] (at 92.4 µM (top of the series)) was -11.4%.

With `C=C(C)C(=O)OCCCCCCCCCC`, the Potency result in [1], in experiment [2], in [3], in experiment [4], in experiment [5] and in [18] was “inactive” in each case. Besides, the Potency result in experiment [15], in experiment [6], in experiment [7], in [16], in experiment [9] and in [19] was “inactive” in each case. Moreover, the Potency entry in experiment [10], in experiment [11], in experiment [12] and in experiment [13] was “inactive” in each case. Also, in experiment [17] (at 92.4 µM (top of the series)), the activity change, positive = activation was 2.01%.

`CC(=O)c1ccc(C(C)=O)cc1`: the Potency entry in experiment [1], in experiment [2], in experiment [3], in experiment [4], in experiment [5] and in experiment [18] was “inactive” throughout. Besides, the Potency entry in experiment [15], in [6], in experiment [7], in experiment [8], in experiment [16] and in experiment [9] was “inactive” each time. For the same compound, the Potency entry in experiment [19], in experiment [11], in experiment [12], in experiment [13] and in [14] was “inactive” in each case. The activity change, positive = activation in experiment [17] (at 92.4 µM (top of the series)) was -2.27%.

Consider `Cc1cccc(C)c1NC(=O)c1ccc(N)cc1`, for which the Potency result in [1], in experiment [2], in [3], in experiment [5], in experiment [18] and in experiment [15] was “inactive” each time. For the same compound, the Potency result in experiment [6], in experiment [7], in [8], in experiment [9], in experiment [19] and in experiment [10] was “inactive” throughout. Also, the Potency result in experiment [11], in experiment [12], in [13] and in experiment [14] was “inactive” in each case. In [17] (at 42.5 µM (top of the series)), the activity change, positive = activation is 5.09%.
